Rows were chosen to be rich in hits. Some 3.6% of all compounds tested hit in one or more screens of this group.
CRE Fsk mod = alters forskolin-stimulated CRE reporter signaling in CHO cells | CHO CRE-bla reporter (cAMP response element driving beta-lactamase), forskolin EC10, beta-lactamase ratio | Potency, µM (titrated, usually from 38.2 µM), for the others: top-dose activity change, negative = inhibition, hits mostly activators | 71,000 compounds, 2.5% hits | AID 662; active = well fitted activation curve with a large enough effect in the signal ratio, with a control signal flat, not every such curve was filed as active; inconclusive = small, poorly fitted or top-dose-only effect, or effect the other way, or a change in a side signal; the % refers to the signal ratio; note: % of control where 0% means no effect
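Modulation of forskolin signalling: compounds in titration series added with EC10 NKH 477 to CHO cells carrying a CRE-driven beta-lactamase reporter, 3 h, 37C. CCF4 FRET ratio (460/530 nm, ex 405 nm) gives %activity and AC50.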
Hsp90 Hop PPI = changes Hsp90-Hop TPR2A binding signal, up or down; Potency, µM (doses to about 57 µM), without a hit: at the top dose activity change, negative = inhibition; 71,000 compounds, 0.44% hits; AlphaScreen TPR2A-His6 binding biotin-Hsp90 C-terminal peptide; active = well fitted curve in either direction with a large enough effect; inconclusive = small, poorly fitted or top-dose-only effect, or another doubt; note: % is set by controls: 0 for no effect and ±100 for the full control effect
15-hLO inh = 15-hLO (ALOX15) enzyme inhibition; P16050; purified 15hLO-1, xylenol orange hydroperoxide absorbance; Potency, µM (doses to about 57.1 µM), for the others: at the top dose activity change, negative = inhibition, actives largely listed as inhibitors; 74,000 compounds, 1.4% hits; note: % is set by controls: 0 for no effect and ±100 for the full control effect; nearly all actives have a fitted effect of over 55% in size
Target sequence (P16050 whole entry, looked up): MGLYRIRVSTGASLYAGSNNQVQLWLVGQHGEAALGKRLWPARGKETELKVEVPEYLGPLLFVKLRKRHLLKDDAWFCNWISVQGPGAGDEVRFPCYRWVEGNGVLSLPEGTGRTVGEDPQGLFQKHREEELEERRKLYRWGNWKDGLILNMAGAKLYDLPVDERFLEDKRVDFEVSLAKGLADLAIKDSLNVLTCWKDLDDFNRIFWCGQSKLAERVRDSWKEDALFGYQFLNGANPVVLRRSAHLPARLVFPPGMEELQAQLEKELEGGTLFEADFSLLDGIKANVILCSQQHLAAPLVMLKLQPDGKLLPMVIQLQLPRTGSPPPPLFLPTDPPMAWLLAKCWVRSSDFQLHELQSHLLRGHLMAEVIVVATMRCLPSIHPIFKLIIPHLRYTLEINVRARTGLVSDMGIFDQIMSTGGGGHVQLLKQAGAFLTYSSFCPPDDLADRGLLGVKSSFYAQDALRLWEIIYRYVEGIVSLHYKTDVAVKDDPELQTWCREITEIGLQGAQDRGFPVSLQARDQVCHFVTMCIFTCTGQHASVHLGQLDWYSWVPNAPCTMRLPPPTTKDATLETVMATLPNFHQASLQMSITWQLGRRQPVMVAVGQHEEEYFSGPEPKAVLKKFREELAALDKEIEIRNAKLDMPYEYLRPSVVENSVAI
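Quantitative HTS in 25 mM Hepes pH 7.5 containing 0.01% Triton X-100: human 15hLO-1 at 40 nM, arachidonic acid at 50 uM, 6 min turnover. Product quantified via ferrous oxidation/xylenol orange, 573:405 nm absorbance ratio.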
IkB sig inh = IkB pathway inhibition in ABC-DLBCL cells; ABC-DLBCL IkBa-CBG/CBR dual luciferase ratio, 4 h; response scale: scaled: untreated 0%, proteasome inhibitor 100%; Potency, µM (titrated, usually from 57.1 µM), for the others: at the top dose IkBa stabilization activation; 110,000 compounds, 0.04% hits; AID 445; active = well fitted curve in the direction sought with a large enough effect in the signal ratio, not every such curve was filed as active; inconclusive = small, poorly fitted or top-dose-only effect, or a change in a side signal; the % refers to the signal ratio;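 note: the direction sought is a rising ratio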
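Luminescence ratio of IκBα-fused green versus native red beetle luciferase in OCI-Ly3 cells, 4 h post-doxycycline with compound; red signal alone, scaled from basal (0%) to zero light (-100%), flagged nonspecific or cytotoxic effects.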
Tau fil binding = binders of human tau filaments; P10636; recombinant tau filaments, thioflavin S fluorescence, 15 h; filaments grown with octadecylsulfate alongside compound; Potency, µM (series often up to 57.1 µM), inactives show top-dose activity change, negative = inhibition; 71,000 compounds, 2% hits; AID 596;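 note: % is set by controls: 0 for no effect and ±100 for the full control effect; actives lower thioflavin S fluorescence by blocking filaments or displacing dye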
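His-tagged recombinant human tau (exons 2, 3, 10; 1 uM final) fibrillized with 30 uM sodium octadecylsulfate, 15 h at 37 C, in pH 7.4 HEPES buffer with 10 uM thioflavine S and 5 mM DTT. Reduced ThS fluorescence (450/510 nm) marks activity.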
The depositor's hits bear a star; i = inactive; ? = inconclusive; . = no result shown; [ ] = dose if it differs, or a comment. Unless noted, calls come from the whole dose curve; as a rule, active = well fitted curve in the direction sought with a large enough effect; inconclusive = small, poorly fitted or top-dose-only effect, or another doubt; inactive = no such curve, though single readings can be large; an effect the other way counts as inactive or inconclusive. Potency is the fitted concentration of half-maximal effect.

SMILES	CRE Fsk mod	Hsp90 Hop PPI	15-hLO inh	IkB sig inh	Tau fil binding
O=C(Nc1cccc(Br)c1)c1ccn[nH]1	-3%	2%	10µM*	9%	2%
Cc1nc(N2CCOCC2)c2nc(-c3ccccc3)n(CCN(C)C)c2n1	19%	-2%	13µM*	.	-2%
O=S(=O)(c1ccccc1)N1CCC2(CCCN(c3ccncc3)C2)CC1	23%	-4%	10%	6%[11.4 µM]	22%
Cc1ccc(CN2c3ccccc3-c3nc(SCC(=O)Nc4c(C)cc(C)cc4C)ncc3S2(=O)=O)cc1	.	.	.	1%	.
CN1CCc2c(sc3c2C(=O)NC(c2ccc(-c4cccc(Cl)c4)o2)N3)C1 (stereo unspecified)	?	?	2.5µM*	?	1.3µM*
CCCCCCn1c(N2CCN(c3cccc(Cl)c3)CC2)nc2c1c(=O)[nH]c(=O)n2C	?	-6%	6%	1%	4%
O=C(O)/C=C\c1c2ccc(=O)c(O)c-2oc2c(O)c(O)ccc12	1%[7.6 µM]	?	1.6µM*	2%[11.4 µM]	5µM*
Cc1ccc2nc3c(cc(C(N)=S)c(=N)n3CCCOC(C)C)c(=O)n2c1	10µM*	-21%	?	2%	329%
O=c1c2ccccc2nc(SCc2cn3ccsc3n2)n1-c1ccccc1	1.3µM*	-14%	-21%	1%	4%
COCCn1c(=O)c(-c2ccc(OC)cc2)nc2cnc(N3CCNCC3)nc21	?	0%	-3%	-1%[11.4 µM]	80%
NC(=O)SCC(=O)Nc1ccc(Cl)c(Cl)c1	?	-2%	?	?	13%
CCc1nc(SCc2cccnc2)c2c(=O)n(C)c(=O)n(C)c2n1	2.5µM*	-5%	2%	-3%	6%
CN(C)c1ncnc2ccc(-c3ccoc3)cc12	-18%	-2%	-5%	-3%[11.4 µM]	5%
Cc1cn(C)c(CC(=O)N2CCN(c3cccc(C(F)(F)F)c3)CC2)c1C(=O)O	.	.	.	0%	.
COc1ccccc1Nc1nc(N)nc(CSc2nccc(C)n2)n1	?	-1%	10%	-2%	7%
Cc1nn(Cc2ccccc2)c(C)c1NC(=O)c1cc2nc(-c3ccco3)cc(C(F)(F)F)n2n1	?	-1%	-12%	?	16µM*
COc1ccc(-n2c(=O)c(-c3cccs3)nc3cnc(OC)nc32)cc1	?	2%	-11%	-2%[11.4 µM]	62%
c1ccc2cc(NCNc3ccc4ccccc4c3)ccc2c1	4%[7.6 µM]	?	-3%[11.4 µM]	7%[11.4 µM]	2.5µM*
CCc1nc(C)cn1S(=O)(=O)c1ccc(Cl)c(Cl)c1OC	.	.	.	-2%	.
CC(C)Cc1cc(-c2ccco2)c(C#N)c(N)n1	1.6µM*	1%	1%	-1%	-1%
COc1ccc(-n2c(CC3C(=O)N(C)c4ccc(C)cc43)nc3ccccc3c2=O)cc1 (stereo unspecified)	.	.	.	1%	.
O=c1c2ccccc2nc(SCc2cn3ccsc3n2)n1-c1ccccc1F	5µM*	-10%	-10%	7%	42%
CCn1c(=N)c(C(=O)NCc2ccccc2)cc2c(=O)n3cccc(C)c3nc21	.	.	.	6%	.
O=C(Nc1cccc(C(F)(F)F)c1)c1cc(-c2ccc(Cl)s2)nc2ccccc12	.	.	.	4%	.
O=c1c2ccccc2nc(-c2ccco2)n1/N=C/c1ccco1	10µM*	-5%	1%	1%	-22%
SMILES	CRE Fsk mod	Hsp90 Hop PPI	15-hLO inh	IkB sig inh	Tau fil binding
c1ccc(Nc2cc(Nc3ccccc3)[nH]n2)cc1	?	-23%	-98%	1%	20µM*
COc1nc(OCCNC(=O)Nc2ccccc2)nc(N(C)C)n1	?	-2%	2%	-1%	-10%
O=C1c2ccccc2C(=O)N1CCCSc1nc2ccccc2o1	?	?	-11%[11.4 µM]	?	4µM*
N#Cc1c(/N=C/c2ccco2)oc(-c2ccccc2)c1-c1ccccc1	-7%	1%	-16%	?	-9%
S=c1ccss1	.	.	7.9µM*	.	.
CCC(Sc1nc2c(cnn2-c2ccc(Cl)cc2)c(=O)[nH]1)C(=O)OC (stereo unspecified)	3.2µM*	3%	2%	3%	59%
C=CCN(CC=C)c1nc2ccccc2nc1C(C#N)C(=O)OCCOC (stereo unspecified)	16µM*	-5%	-2%	-1%	173%
COc1cc2c(c(OC)c1OC)-c1ccc(OC)c(=O)cc1[C@H](NC(C)=O)CC2	2.5µM*	?	-6%[25.6 µM]	?	29%
COCCN(CCOC)c1nc(C)nc2c1nc(-c1ccccc1)n2CCN1CCOCC1	13µM*	-3%	4%	.	9%
C/C(=N/Nc1ccc2ccccc2n1)c1ccccc1O	-9%[7.6 µM]	-4%[11 µM]	13%[11.4 µM]	?	-6%[11.4 µM]
COc1ccc(OCC(=O)NCc2ccc3c(c2)CCN3C(=O)c2ccc(F)cc2)cc1	.	.	.	-2%	.
Cc1c2cc[n+](CCN3CCCCC3)cc2c(C)c2c1[nH]c1ccc(O)cc12	-4%[7.6 µM]	-11%[11 µM]	26%[11.4 µM]	-3%[11.4 µM]	4µM*
CC(C)C1N=C2c3ccccc3N=C(SCc3cc(=O)n4cc(Cl)ccc4n3)N2C1=O (stereo unspecified)	1.3µM*	6%	4%	-2%	-40%
O=C1C=CC(=O)c2c(O)c(Cl)c(Cl)c(O)c21	.	.	1µM*	.	.
CCc1nc(N(CC)CC)c2oc3ccccc3c2n1	7.9µM*	5%	-16%	1%	-7%
Cc1ccc2nsnc2c1S(=O)(=O)N1CCN(Cc2ccc3c(c2)OCO3)CC1	-12%	-10%	-12%	0%	16µM*
Cc1cc(C)nc(N2CCCC(C(=O)Nc3ccc4nc(C)c(C)nc4c3)C2)n1 (stereo unspecified)	6.3µM*	-6%	-5%	?	-10%
N#CC1=C(N)OC2=C(C(=O)CCC2)C12CCN(C(=O)OCc1ccccc1)CC2	3%	-2%	25µM*	1%	-18%
CC(/C=C/C=C(C)/C=C/C(=O)O)=C\C=C\C=C(C)\C=C\C=C(C)\C=C\C(=O)O	?	0%	?	14%	3.2µM*
COc1ccc(NC(=O)c2ccco2)c(OC)c1	-3%	1%	7%	0%	-2%
CCOC(=O)c1c(NC(=O)OC)sc2c1CCC2	?	9%	-13%	2%	-8%
CCOC(=O)C(CCc1ccccc1)NC(C)C(=O)N1C(C(=O)O)CC2CCCC21 (stereo unspecified)	.	.	3.2µM*	.	.
O=C(O)C1C2C=CC(C2)C1C(=O)Nc1cccc(F)c1 (stereo unspecified)	-2%	-3%	7%	1%	-1%
COCCCNC(=O)Cn1c(=O)n(-c2cccc(C)c2)c(=O)c2c3c(sc21)CN(C(C)=O)CC3	.	.	.	1%	.
CN(CC(=O)NCc1ccccc1Cl)S(=O)(=O)c1ccc2c(c1)c(=O)n(C)c(=O)n2C	.	.	.	1%	.
Cc1ccc2c(c1)C(c1ccccc1)N(C(=O)c1ccc(OC(C)C)cc1)CC(=O)N2 (stereo unspecified)	.	.	.	8%	.
CCc1ccc(NC(=O)c2sc(-n3nc(C)c(Cc4ccc(OC)cc4)c3C)nc2C)cc1	.	.	.	3%	.
CC1N=C2c3ccccc3N=C(SCc3cc(=O)n4ccccc4n3)N2C1=O (stereo unspecified)	13µM*	5%	1%	-2%	-40%

Compound activity from PubChem BioAssay.
